Compound activity deposited in PubChem BioAssay by several laboratories.
This is a sample that favours compounds with a hit; in the whole collection about 4.3% have one here.
UBC13 polyUb – inhibitors of human UBC13 polyubiquitin chain formation | inhibition, % at 20 µM | P61088 | TR-FRET | 330,000 compounds, 0.47% hits; in the data active = inhibition above about 45%, passing the limit was not always enough
NALP1 yeast inh – inhibitors of NALP1 inflammasome in yeast | AID 2071 | inhibition, % at 10 µM | S. cerevisiae NALP1/ASC/caspase-1 growth, X-gal OD620, 72 h | 280,000 compounds, 0.61% hits; in the data active = inhibition mostly above about 24%, no sharp cut-off; inactive = mostly below about 32%
dFosB act – mouse delta FosB homodimer activation; P13346; purified delta FosB, TAMRA-CDK5 oligo fluorescence polarization; percent of positive-control signal above neutral wells; activation, % at 25 µM; 340,000 compounds, 0.99% hits; AID 493131;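 active = mean activation above about 17%, with every replicate also reaching it, limit read from the data, passing the limit was not always enough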
Target sequence (P13346 whole entry, looked up): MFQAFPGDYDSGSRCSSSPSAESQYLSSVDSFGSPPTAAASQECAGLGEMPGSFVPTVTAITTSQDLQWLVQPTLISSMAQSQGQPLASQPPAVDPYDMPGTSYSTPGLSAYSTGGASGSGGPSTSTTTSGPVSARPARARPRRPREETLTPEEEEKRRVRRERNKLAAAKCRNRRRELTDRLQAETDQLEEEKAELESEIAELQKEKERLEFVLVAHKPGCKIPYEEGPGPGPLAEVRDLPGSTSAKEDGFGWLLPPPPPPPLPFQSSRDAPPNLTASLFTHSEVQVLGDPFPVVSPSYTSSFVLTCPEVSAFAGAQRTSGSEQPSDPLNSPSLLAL
NR3A LBD binder – modulators (binders) of human NR3A ligand-binding domain. NR3A LBD differential scanning fluorimetry, Tm shift; 0% = protein alone, 100% = glycine-bound protein. Tm shift relative to glycine control, % at 25 µM. 340,000 compounds, 2.5% hits. AID 1259313;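 active = melting temperature shift of at least 10% of the positive control shift, at one fixed dose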
Yeast superoxide – lowers age-related superoxide in aged yeast cells | 330,000 compounds, 0.18% hits | superoxide response (% of plate mean), % at 10 µM | S. cerevisiae aged cells, superoxide DHE fluorescence; hits give low values;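 active = superoxide response under a set limit, about three screen SD below normal, cut at about 65% in these data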;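 note: yeast aged for seven days with compound at 30 °C before DHE staining; 100% = average MFI of all compound-treated wells on the plate with controls excluded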
Numbers without * were called inactive; nt = no result given.

SMILES	UBC13 polyUb	NALP1 yeast inh	dFosB act	NR3A LBD binder	Yeast superoxide
CCCNC(=O)CN(CCc1ccccc1)S(C)(=O)=O	6	7	-1	13*	118
O=C1/C(=C/c2ccc(O)c(O)c2)Oc2cc(O)ccc21	-55	-16	-4	15*	127
O=C(NCC1CCCO1)C(c1ccncc1)N(Cc1cccs1)C(=O)CN1C(=O)c2ccccc2S1(=O)=O (stereo unspecified)	-3	12	-7	-1	114
COC(=O)c1ccc(NC(=O)c2nc(S(=O)(=O)Cc3cccc(C)c3)ncc2Cl)cc1	15	9	8	-9	152
Cc1ccc(/C=N/NC(=O)c2cc(-c3ccc(C)o3)[nH]n2)cc1	2	-8	2	34*	93
CCC(C)N1CCC2(CC1)N=c1c(c3c4c5c(C)c(O)c3c(O)c1=NC(=O)C(C)=CC=C[C@H](C)[C@H](O)[C@@H](C)[C@@H](O)[C@@H](C)[C@H](OC(C)=O)[C@H](C)[C@@H](OC)C=CO[C@@](C)(O5)C4=O)N2 (stereo partly specified)	-77	nt	-11	-3	72
O=C(/C=C/c1ccccc1)Nc1cccc(C(=O)NCCCCc2ccccc2)c1	nt	nt	-5	27*	nt
O=C(Cc1ccc([N+](=O)[O-])cc1)NCc1cccnc1	3	18	1	1	98
COc1cc(/C=C/c2nnc3c4ccccc4ncn23)cc(OC)c1OC	14	23	27*	-1	100
COc1ccc(NC2CCCN(C(=O)c3ccc(C(C)=O)cc3)C2)cc1 (stereo unspecified)	2	2	-6	0	84
N#CC(C#N)=C1C=C2C=C(N3CCCCC3)CCC2CC1 (stereo unspecified)	nt	23	nt	21*	70
CN(C)CCCC(C)(O)C(Cc1ccccc1)c1ccccc1 (stereo unspecified)	8	-3	3	14*	103
Cc1cccc2[nH]c(-c3ccc(NC(=O)c4ccco4)cc3)nc12	0	26	8	31*	81
COc1ccc(Nc2nc(N)nc(CN3CCc4ccccc4C3)n2)cc1	13	-22	0	-2	92
CCOc1ccc(OCCn2c(S(=O)(=O)O)nc3c(N)ncnc32)cc1	6	11	3	-1	98
COc1nc(C)nc(Cl)c1NC1=NCCN1	6	nt	3	3	88
Cn1c(CC(=O)NNC(=O)c2ccc(Cl)nc2)nc2ccccc21	10	nt	1	0	88
COc1ccc(CN(C)C(=O)C(Cc2ccccc2)NC(=O)c2ccccc2)c(OC)c1 (stereo unspecified)	-4	nt	-8	1	115
COc1ccc(-c2nc(CN3CCC(C(=O)N4CCOCC4)CC3)c(C)o2)cc1C	4	-12	-5	3	100
Cc1cccc(CN2CCN(CCCc3ccccc3)CC2)c1	0	31*	nt	nt	77
COc1cc(C(=O)N(C)CCOc2ccccc2)ccc1OCC(=O)Nc1cccc(C(F)(F)F)c1	5	nt	-16	-10	96
Cc1oc(C(C)(C)C)cc1-c1cc(NC(=O)c2ccc([N+](=O)[O-])cc2)n[nH]1	-6	10	0	15*	99
O=C(NCc1ccccc1)c1sc(=S)n2c1[nH]c(=O)c1ccccc12	-12	6	-14	12*	119
Cc1ccc(NC(=O)CSc2nnnn2C2CC2)cc1S(=O)(=O)N1CCOCC1	-2	nt	-1	1	nt
Cc1ccc2c(C)c(C(=O)Nc3ccc(S(=O)(=O)Nc4onc(C)c4C)cc3)oc2c1	-11	12	-3	-1	90
SMILES	UBC13 polyUb	NALP1 yeast inh	dFosB act	NR3A LBD binder	Yeast superoxide
CC(C)C(=O)c1cn(CC(=O)O)c2ccccc12	4	26*	-1	-1	101
OC1CCCC1NCc1ccnc2cc(Cl)ccc12 (stereo unspecified)	nt	nt	-2	1	nt
CC(NC(=O)/C(C#N)=C/c1ccc([N+](=O)[O-])o1)c1ccccc1 (stereo unspecified)	-24	68*	-5	0	98
C=CCC1(CC=C)CCCN1C(=O)c1cc(COc2ccccc2SC)on1	-10	-67	-15	9	107
O=C1CCCS(=O)(=O)c2ccccc21	3	-3	-4	-1	117
CCOC(=O)c1nc(-c2ccccc2)sc1C(C)=O	-12	-7	4	0	105
COc1ccc(S(=O)(=O)NC(N)=NCCc2ccc(OC)c(OC)c2)cc1	5	4	nt	nt	98
O=C(NC1CCCCC1)C(c1ccc(O)c(O)c1)N(C(=O)Cn1nnc2ccccc21)c1cccc(O)c1 (stereo unspecified)	7	9	32*	-2	98
O=C(Nc1ccc(C(O)(C(F)(F)F)C(F)(F)F)cc1)c1ccc(Cl)c([N+](=O)[O-])c1	9	35	-9	13*	106
O=C(COC(=O)c1ncc(Cl)c(Cl)c1Cl)Nc1ccc(Cl)cn1	1	nt	-12	0	126
